# Assay results: PubChem BioAssay (Tox21)
# Where “and” joins values, the source holds several entries; their conditions need not be identical. Equal entries are not always repeated. Records with an inconclusive call do not appear. Entries that show only a call come without a potency. Calls of active or inactive are those of the source. Unless noted, calls come from the whole dose curve; as a rule, active = well fitted curve in the direction sought with a large enough effect in the repeat runs; inconclusive = weak or mixed curves; inactive = no such curve, though single readings can be large; an effect the other way counts as inactive or inconclusive. Positions of bridges follow the written chain, without caps; N, C: chain ends. Non-standard residues stand in square brackets, D forms with d. Residues, ends and D or L forms follow the SMILES beside them. *: point of attachment. Dab(CH2SO3H) = N[C@@H](CCNCS(=O)(=O)O)C(=O)O; X3 = CC[C@@H](C)CCCCC(=O)*; Dab = NCC[C@H](N)C(=O)O
# Legend:
# [1] = qHTS assay to identify small molecule antagonists of the glucocorticoid receptor (GR) signaling pathway - cell viability counter screen (AID 720693); note: nearly all actives have a fitted effect of over 55% in size; note: potency is the fitted concentration of half-maximal effect
# [2] = qHTS assay for identifying genotoxic compounds that show differential cytotoxicity against isogenic chicken DT40 cell lines with known DNA damage response pathways - wild type cell line (AID 743012); note: nearly all actives have a fitted effect of over 60% in size; note: potency is the fitted concentration of half-maximal effect
# Method in brief: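 Viability by ATP luminescence (CellTiter-Glo, 30 min RT) after 40 h compound treatment at 37 C/5% CO2, using 300 parental DNA repair-proficient DT40 cells per well.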
# [3] = qHTS assay for identifying genotoxic compounds that show differential cytotoxicity against isogenic chicken DT40 cell lines with known DNA damage response pathways - Rev3 mutant cell line (AID 743014); note: nearly all actives have a fitted effect of over 55% in size; note: potency is the fitted concentration of half-maximal effect
# [4] = qHTS assay for identifying genotoxic compounds that show differential cytotoxicity against isogenic chicken DT40 cell lines with known DNA damage response pathways - Rad54/Ku70 mutant cell line (AID 743015); note: nearly all actives have a fitted effect of over 60% in size; note: potency is the fitted concentration of half-maximal effect
# [5] = qHTS assay to identify small molecule antagonists of the androgen receptor (AR) signaling pathway - cell viability counter screen (AID 743033; note: nearly all actives have a fitted effect of over 45% in size)
# [6] = qHTS assay to identify small molecule antagonists of the androgen receptor (AR) signaling pathway using the MDA cell line - cell viability counter screen (AID 743041; note: nearly all actives have a fitted effect of over 45% in size; note: potency is the fitted concentration of half-maximal effect)
# Method in brief: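 qHTS viability read-out; MDA-kb2 AR-luc; R1881-stimulated; 16 h exposure at 37C, 0% CO2; CellTiter-Fluor, 30 min; fluorescence intensity.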
# [7] = target: Androgen receptor (Homo sapiens) (UniProt P10275); test: qHTS assay to identify small molecule antagonists of the androgen receptor (AR) signaling pathway (AID 743035; active = well fitted inhibition curve with a large enough effect in the signal ratio in the repeat runs, not every such curve was filed as active; the % refers to the signal ratio; note: potency is the fitted concentration of half-maximal effect)
# Sequence of Androgen receptor (Homo sapiens) (P10275 whole entry, looked up): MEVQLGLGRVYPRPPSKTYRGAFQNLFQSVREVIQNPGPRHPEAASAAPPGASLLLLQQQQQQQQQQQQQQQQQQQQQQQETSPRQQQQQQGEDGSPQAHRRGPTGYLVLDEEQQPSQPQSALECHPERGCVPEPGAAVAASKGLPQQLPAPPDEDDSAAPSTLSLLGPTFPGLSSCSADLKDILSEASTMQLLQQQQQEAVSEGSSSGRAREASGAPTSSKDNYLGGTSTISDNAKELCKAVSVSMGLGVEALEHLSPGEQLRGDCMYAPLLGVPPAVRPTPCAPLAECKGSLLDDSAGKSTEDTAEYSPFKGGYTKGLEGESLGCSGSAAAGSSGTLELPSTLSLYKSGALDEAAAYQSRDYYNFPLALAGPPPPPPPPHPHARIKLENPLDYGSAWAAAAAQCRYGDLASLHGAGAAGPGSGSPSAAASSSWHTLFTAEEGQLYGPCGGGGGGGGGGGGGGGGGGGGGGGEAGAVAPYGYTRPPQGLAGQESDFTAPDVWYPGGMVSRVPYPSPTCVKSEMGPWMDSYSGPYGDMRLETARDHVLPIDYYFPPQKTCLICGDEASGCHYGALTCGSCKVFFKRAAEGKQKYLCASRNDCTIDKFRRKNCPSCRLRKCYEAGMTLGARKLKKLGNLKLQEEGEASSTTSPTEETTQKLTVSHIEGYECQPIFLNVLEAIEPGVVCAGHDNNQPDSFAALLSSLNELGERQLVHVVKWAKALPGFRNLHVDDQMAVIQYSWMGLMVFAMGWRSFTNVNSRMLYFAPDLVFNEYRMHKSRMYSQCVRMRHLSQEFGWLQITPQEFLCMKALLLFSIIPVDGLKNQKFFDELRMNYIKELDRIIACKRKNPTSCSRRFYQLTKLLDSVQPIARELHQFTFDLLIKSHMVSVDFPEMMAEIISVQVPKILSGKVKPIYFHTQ
# Method in brief: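 Antagonist mode: AR-bla HEK293 cells co-treated with test compounds and agonist R1881 for 16 h at 37C, 5% CO2. Beta-lactamase activity read as FRET fluorescence after 2 h room-temperature substrate loading.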
# [8] = target: Androgen receptor (Homo sapiens) (UniProt P10275); test: qHTS assay to identify small molecule agonists of the androgen receptor (AR) signaling pathway using the MDA cell line (AID 743040; note: nearly all actives have a fitted effect of over 20% in size; note: potency is the fitted concentration of half-maximal effect)
# Method in brief: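 Agonist activity is measured as luciferase luminescence in human MDA-kb2 cells whose MMTV reporter responds to both AR and GR. Compounds in DMSO incubate 16 h at 37C, 0% CO2, and ONE-Glo is read after 30 min.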
# [9] = target: Androgen receptor (Homo sapiens) (UniProt P10275); test: qHTS assay to identify small molecule antagonists of the androgen receptor (AR) signaling pathway using the MDA cell line (AID 743042; note: nearly all actives have a fitted effect of over 55% in size; note: potency is the fitted concentration of half-maximal effect)
# Method in brief: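 MDA-kb2 cells (human breast carcinoma, stably carrying an MMTV-luciferase reporter responsive to AR and GR) were plated at 3,000 cells/well and preincubated 5 hr at 37C, then given compound plus R1881 agonist for 16 h. ONE-Glo luminescence was read.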
# [10] = target: Androgen receptor (Homo sapiens) (UniProt P10275); test: qHTS assay to identify small molecule agonists of the androgen receptor (AR) signaling pathway (AID 743036; active = well fitted activation curve with a large enough effect in the signal ratio in the repeat runs, with a control signal flat, not every such curve was filed as active; the % refers to the signal ratio)
# Method in brief: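 HEK293 cells stably carrying a UAS-driven beta-lactamase reporter (GeneBLAzer AR-UAS-bla-GripTite) were plated at 2,000 cells/well, rested 4 h at 37C, then exposed to compounds in DMSO for 16 h. LiveBLAzer B/G FRET substrate was added for 2 h at room temperature; fluorescence read.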
SMILES,Potency [1],Potency [2],Potency [3],Potency [4],Potency [5],Potency [6],Potency [7],Potency [8],Potency [9],Potency [10]
O=C[C@H](O)[C@@H](O)[C@@H](O)[C@H](O)CO,inactive,inactive,inactive,inactive,inactive,inactive,–,–,–,–
C1CCc2nnnn2CC1,inactive,inactive,inactive,inactive,inactive,inactive,–,–,–,–
COC(=O)[C@H]1[C@H]2C[C@H]3c4[nH]c5ccccc5c4CCN3C[C@H]2CC[C@@H]1O,inactive,inactive,inactive,inactive,inactive,inactive,–,–,–,–
CCC(NC(C)C)C(O)c1ccc(O)c(O)c1 (configuration not stated),inactive,inactive,inactive,inactive,inactive,inactive,–,–,–,–
CS(=O)(=O)c1ccc([C@@H](O)[C@@H](COC(=O)CN)NC(=O)C(Cl)Cl)cc1,inactive,5.96 µM (active),6.68 µM (active),7.5 µM (active),inactive,inactive,–,–,–,–
C[C@H](NCCc1ccc(O)cc1)[C@H](O)c1ccc(O)cc1,inactive,inactive,inactive,inactive,inactive,inactive,–,–,–,–
C[S+](CC[C@H](N)C(=O)O)C[C@H]1O[C@@H](n2cnc3c(N)ncnc32)[C@H](O)[C@@H]1O (some centres not stated),inactive,inactive,inactive,inactive,inactive,inactive,–,–,–,–
OCl,inactive,inactive,inactive,inactive,inactive,inactive,–,–,–,–
O=C1[O][Bi][O]c2ccccc21,inactive,inactive,inactive,inactive,inactive,inactive,–,–,–,–
CC(C)c1ncc([N+](=O)[O-])n1C,inactive,inactive,inactive,inactive,–,inactive,inactive,inactive,inactive,–
N=C(N)n1cccn1,inactive,inactive,inactive,inactive,–,inactive,–,–,–,–
Cc1cc(N)c2ccccc2[n+]1CCCCCCCCCC[n+]1c(C)cc(N)c2ccccc21,inactive,2.54 µM (active),2.54 µM (active),2.85 µM (active),–,7.49 µM (active),–,–,–,–
CC[C@@H](C(=O)[C@@H](C)[C@@H](O)[C@H](C)CCc1ccc(C)c(O)c1C(=O)O)[C@H]1O[C@](CC)([C@H]2CC[C@](O)(CC)[C@H](C)O2)C[C@@H]1C,23.9 µM (active),5.96 µM (active),4.73 µM (active),6.68 µM (active),–,11.1 µM (active),15.1 µM (active),1.88 µM (active),inactive,–
O=C1c2ccccc2CN2C(=O)c3ccccc3CN12,inactive,inactive,inactive,inactive,–,inactive,–,–,–,–
C=CC1=C(C(=O)O)N2C(=O)[C@@H](NC(=O)/C(=N\O)c3csc(N)n3)[C@H]2SC1 (stereo in doubt),inactive,inactive,inactive,inactive,–,inactive,inactive,inactive,inactive,inactive
C=CC[N@@+]12CC[C@@]34c5ccccc5N5/C=C6/[C@H]7C[C@H]8[C@@]9(CC[N@@+]8(CC=C)C/C7=C/CO)c7ccccc7N(/C=C(/[C@@H](C[C@@H]31)/C(=C\CO)C2)[C@H]54)[C@@H]69,inactive,inactive,inactive,inactive,inactive,inactive,–,–,–,–
CN1CC[C@H](c2c(O)cc(O)c3c(=O)cc(-c4ccccc4Cl)oc23)[C@H](O)C1,0.601 µM (active),0.106 µM (active),0.15 µM (active),0.15 µM (active),–,inactive,–,inactive,0.106 µM (active),–
CC[C@@H](C)CCCCC(=O)N[C@@H](CCNCS(=O)(=O)O)C(=O)N[C@H](C(=O)N[C@@H](CCNCS(=O)(=O)O)C(=O)N[C@H]1CCNC(=O)[C@H]([C@@H](C)O)NC(=O)[C@H](CCNCS(=O)(=O)O)NC(=O)[C@H](CCNCS(=O)(=O)O)NC(=O)[C@H](CC(C)C)NC(=O)[C@@H](CC(C)C)NC(=O)[C@H](CCNCS(=O)(=O)O)NC1=O)[C@@H](C)O (X3-[Dab(CH2SO3H)]T[Dab(CH2SO3H)][Dab][Dab(CH2SO3H)][dL]L[Dab(CH2SO3H)][Dab(CH2SO3H)]T; lactam 4-C),inactive,23.7 µM (active),23.7 µM (active),18.8 µM (active),–,inactive,–,inactive,inactive,inactive
Cc1c(N)nc([C@H](CC(N)=O)NC[C@H](N)C(N)=O)nc1C(=O)N[C@H](C(=O)N[C@H](C)[C@@H](O)[C@H](C)C(=O)N[C@H](C(=O)NCCc1nc(-c2nc(C(=O)NCCCCN=C(N)N)cs2)cs1)[C@@H](C)O)[C@@H](O[C@@H]1O[C@@H](CO)[C@@H](O)[C@H](O)[C@@H]1O[C@H]1O[C@H](CO)[C@@H](O)[C@H](OC(N)=O)[C@@H]1O)c1cnc[nH]1,inactive,4.22 µM (active) and 1.5 µM (active),1.33 µM (active),211 nM (active) and 37.6 nM (active),inactive,inactive,–,–,–,–
CC(C)(S)C(=O)N[C@@H](CS)C(=O)O,inactive,inactive,inactive,inactive,inactive,inactive,–,–,–,–
